This is one part of a sample in which hits are shown more often than they occur.
Pf Dd2 inh: qHTS Primary assay for Inhibitors of Plasmodium falciparum Dd2 growth in vitro; P. falciparum Dd2 growth, SYBR Green, 72 h; Potency, µM (top dose mostly 28.9 µM), for the others: at the top dose activity, negative = inhibition, hits mostly inhibitors; 120,000 compounds, 4.3% hits; active means well fitted inhibition curve with a large enough effect;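 further: plate controls were DMSO vehicle for no effect and reference drug for full effect; nearly all actives have a fitted effect of over 65% in size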
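Readout: SYBR Green fluorescence, 485 nm excitation, 535 nm emission, after ~16 h lysis at 37C. Before that, Dd2-infected red cells (2.5% hematocrit) grew 72 h with compound, 29 uM top final concentration.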
An asterisk follows results filed as active; i = inactive; ! = not active in a repeat; [ ] = another dose, or the depositor's remark. Potency means the concentration at half of the fitted maximal effect.

SMILES	Pf Dd2 inh
Cc1nn(-c2ccc(C(C)(C)C)cc2)c(C)c1[C@@H]1C=C[C@@H](NC(=O)Nc2ccccc2)C1	-13.0%[44.1 µM]
CC(C)C1CN(Cc2cscn2)CCC(=O)N1Cc1ccc(F)cc1 (stereo not drawn)	-7.2%
CCN(CC)Cc1cnc2c(C(=O)NCc3cnn4cccnc34)cnn2c1	-21.2%
O=C1Nc2ccccc2CNC12CCN(Cc1c[nH]c3ccccc13)CC2	-25.3%
COc1cccc(CNC(=O)CN2CCCN(Cc3ccccc3)S2(=O)=O)c1	17.2%
Cc1[nH]cnc1-c1nccn1Cc1nnnn1-c1ccccc1	26.7%
CC1CCC2(CC1)NC(=O)N(CC(=O)Nc1ccccc1F)C2=O (stereo not drawn)	39.8%
CC(C)NC[C@H]1O[C@H](Cc2cc(CN(C)Cc3ccccc3)on2)CC[C@@H]1O	11.2µM*
Cc1ccccc1S(=O)(=O)N1CCC(n2cnnc2C2CC2)CC1	-9.2%
COC[C@@H]1CN(C(=O)c2ccc3c(c2)OCO3)C[C@H]1c1ccccn1	-26.2%
c1cc(-c2nc(CC3CCNC3)no2)ccn1 (stereo not drawn)	i
Cc1ccc(NC(=O)NC[C@H]2O[C@@H](CC(=O)NCCN3CCOCC3)[C@H](O)[C@@H]2O)cc1	-11.7%
COc1cccc(/C=C/C(=O)Nc2ccc3nc(N4CCN(C)CC4)cc(C)c3c2)c1OC	1.26µM*
c1coc(-c2nc3ccccn3c2Nc2ccc3c(c2)OCCO3)c1	i
COc1ccc(CC(=O)NCc2ccc3c(c2)CCN3C(=O)c2ccc(Cl)cc2)cc1OC	i
Cc1ccc(N2C(=O)CS(=O)(=O)C23C(=O)N(Cc2ccc(Cl)cc2)c2ccccc23)cc1C (stereo not drawn)	2.24µM*
COc1ccc(CNC(=O)CSc2n[nH]c(-c3ccc(OC)cc3)n2)cc1	i
COc1cccc(C(=O)N2CC3CC(C2)[C@H]2CCCC(=O)N2C3)c1 (stereo partly drawn)	-4.9%
COc1ccc(-c2noc([C@@H]3CCCN3C(=O)Cc3ccc(F)cc3)n2)cc1OC	-18.7%
COc1ccc(C(=O)NC2CCN(c3cc(-c4ccccc4)[nH]n3)C2)c(OC)c1 (stereo not drawn)	4.47µM*
COCCN(CCOC)c1ncnc2c1c(-c1ccccc1)cn2-c1ccc(C)c(Cl)c1	11.2µM*
COc1cccc(C2C(C(=O)Nc3ccccc3OC)=C(C)Nc3nc4ccccc4n32)c1 (stereo not drawn)	7.08µM*
Cc1ccc(NC(=O)Cn2c(CCC(=O)O)ccc2-c2cccs2)cc1Cl	-2.6%
Cc1cc(NC(=O)N2CCC(Oc3ncccc3C(=O)N(C)C)C2)ccc1Br (stereo not drawn)	i
CCOc1ccccc1NC(=O)N1CCC(OC2CCN(S(C)(=O)=O)CC2)CC1	3.9%
SMILES	Pf Dd2 inh
COc1cccc(C(=O)N2CCC3(CC2)N(C2CCCC2)C(=O)CS3=O)c1 (stereo not drawn)	14.1%
CC(C)(C)NC(=O)N1CC[C@H]2C(=O)NCCCCCN(Cc3cccnc3)[C@@H]2C1	-1.0%
O=C(CCc1nnn2c1CN(C(=O)Cc1c[nH]c3ccccc13)CC2)N1CCCC1	i
Cc1cc(C(=O)N2CCC3(CC2)CNC(=O)C3)cc(S(N)(=O)=O)c1C	-7.5%
CN(C)C(=O)c1n[nH]c2c1CN(C(=O)c1cccc(Br)c1)CC2	i
COc1ccc(-c2nnc3n2N(C(C)=O)C(c2ccc(Cl)c(Cl)c2)=C(C(C)=O)S3)cc1	76.8%
N#Cc1ccc(CN2CCC3(Cc4ccccc4CNC3=O)C2)cc1 (stereo not drawn)	5.2%
Cc1cc(C(=O)N[C@@H]2CCC[C@@H](C(=O)N(C)Cc3cccnc3)CC(=O)N(C)C2)c(C(F)(F)F)o1	-16.9%
CCn1c(C)cc(C(=O)N2CC[C@H](N3CCN(C)CC3)[C@H](CCCO)C2)c1C	1.4%
COC(=O)CNC(=O)c1cc(-c2ccc(Cl)cc2Cl)nc2c1cnn2C	5.4%
COCCCNC(=O)c1c(C)oc2c1CN(Cc1ccc(F)cc1)CC2	-23.4%
Cc1ccc(/C=C/c2onc(C)c2S(=O)(=O)N2CCC(C(=O)N3CCN(c4ccccc4F)CC3)CC2)cc1	6.31µM*
CC(C(=O)NC1CC1)[C@@H]1CC[C@@]2(C)CC[C@H](NC(=O)Nc3cccc(F)c3)[C@@H](C)[C@@H]2[C@H]1O (stereo partly drawn)	-24.0%
CC(C)C(=O)NCCc1noc(Cc2ccccc2)n1	88.3%
Cc1nn2c(c1-c1ccccc1Oc1ccccc1)N(CC1CC1)CCC2	i
Cc1ccc(CN2CCc3nc(N(C)C)[nH]c(=O)c3CC2)cc1C	15.8%[5.79 µM]
O=C(c1ccc2c(c1)OCO2)N1CCC(N2Cc3cccn3C2=O)CC1	i
CC(C)C1CNC(Cc2ccccc2)CN1C(=O)OC(C)(C)C (stereo not drawn)	8.91µM*
Cc1nc2c(c(-c3ccc(O)cc3)n1)CN(Cc1ccccn1)CC2	5.9%[44.1 µM]
CCOC(=O)c1c(C)oc2nc(C)nc(NCCc3ccc(S(N)(=O)=O)cc3)c12	i[5.79 µM]
CN(C)C(=O)c1ccc(CC2CC(=O)N(c3ccccc3)C2)nc1 (stereo not drawn)	6.7%
COc1ccc(S(=O)(=O)N2CCC(Oc3cccc(C(F)(F)F)c3)CC2)cc1OC	9.4%
CC1=C[C@@H](CNCc2ccco2)[C@H](C(C)C)C[C@H]1Cc1nnc(C(C)(C)C)o1	12.6µM*
Cc1ccc(C(=O)NC[C@H]2O[C@@H](CC(=O)NC3CC3)[C@H](O)[C@@H]2O)cc1	3.2%[44.1 µM]
COc1ccc(CCC(=O)NCc2cc3n(n2)CCN(C(=O)N(C)C)C3)cc1	-11.5%
SMILES	Pf Dd2 inh
N#C/C(=C\c1ccc(-c2cccc(Cl)c2)o1)C(=O)Nc1cccc(C(F)(F)F)c1	17.3%
COC(=O)[C@@H]1Cc2c([nH]c3ccccc23)[C@H]2C[C@H](NC[C@H]3CCCO3)C[C@@H](c3ccccc3F)N21	-13.8%
CCOc1ccccc1NC(=O)N1CCCCCCNC(=O)CC1	4.3%
CN(C)c1ccc(CNC(=O)C2CCN(c3nc4ccccc4[nH]3)CC2)cc1	29.3%
Cc1nc(N2CCCC2)c2c(C(=O)N3CCN(c4ccc(F)cc4)CC3)c(C)oc2n1	-9.4%
CN(C)CCNC(=O)c1ccc(-n2c(-c3ccccc3)cc3c2CCCCC3)cc1	0.355µM*
COCC(=O)N(C1CCOCC1)C1CCN(C(=O)c2cc(Cl)ccc2F)CC1	8.6%
CS(=O)(=O)N1CCCC(c2nc(-c3cccnc3)no2)CCNC(=O)CC1 (stereo not drawn)	-12.1%
COc1ccc(CN2CCOC[C@H](Oc3ccccc3)C2)cc1	7.08µM*
CCOc1ccccc1CN1CCC2(CCN([S+](=O)([O-])c3cccc(C(F)(F)F)c3)CC2)Oc2ccccc21	8.91µM*
O=C(C1CC1)N1CCn2c(nnc2[C@@H]2C[C@@H](O)CN2Cc2ccccc2)C1	44.0%
NC(=O)NCCN1CCCC(N2CCN(c3cccc(C(F)(F)F)c3)CC2)C1 (stereo not drawn)	-10.2%
COc1ccc(-c2cc(N3CCC(NC(=O)c4ccc(Br)cc4)C3)n[nH]2)cc1 (stereo not drawn)	-21.8%
O=c1[nH]c(N2CCOCC2)nc2c1CCN(Cc1cccc(Cl)c1)CC2	18.2%[5.79 µM]
Cc1ccccc1C(=O)N1CC(C(=O)N(C)C)C2(CCOCC2)C1 (stereo not drawn)	26.5%

Assay outcomes (PubChem BioAssay)
